This passage reports binding signal results from paper PMC7862700, “An all-to-all approach to the identification of sequence-specific readers for epigenetic DNA modifications on cytosine”.

Common to all, as to experiment: DAPPL (digital affinity profiling via proximity ligation, sequencing); 10 mM Tris-HCl pH 7.5, 50 mM NaCl, 1 mM DTT, 4% glycerol, room temperature, 30 min; GST-TFs on glutathione beads, 16-mer random dsDNA library, 0.1% formaldehyde crosslink after washing; high values mean tight binding
Holding throughout (conditions): protein: recombinant; tags: N-terminal GST; dsDNA, one strand shown

One test concerns the target T1, ERF (Homo sapiens, UniProt P50548 1-548).
T1 sequence: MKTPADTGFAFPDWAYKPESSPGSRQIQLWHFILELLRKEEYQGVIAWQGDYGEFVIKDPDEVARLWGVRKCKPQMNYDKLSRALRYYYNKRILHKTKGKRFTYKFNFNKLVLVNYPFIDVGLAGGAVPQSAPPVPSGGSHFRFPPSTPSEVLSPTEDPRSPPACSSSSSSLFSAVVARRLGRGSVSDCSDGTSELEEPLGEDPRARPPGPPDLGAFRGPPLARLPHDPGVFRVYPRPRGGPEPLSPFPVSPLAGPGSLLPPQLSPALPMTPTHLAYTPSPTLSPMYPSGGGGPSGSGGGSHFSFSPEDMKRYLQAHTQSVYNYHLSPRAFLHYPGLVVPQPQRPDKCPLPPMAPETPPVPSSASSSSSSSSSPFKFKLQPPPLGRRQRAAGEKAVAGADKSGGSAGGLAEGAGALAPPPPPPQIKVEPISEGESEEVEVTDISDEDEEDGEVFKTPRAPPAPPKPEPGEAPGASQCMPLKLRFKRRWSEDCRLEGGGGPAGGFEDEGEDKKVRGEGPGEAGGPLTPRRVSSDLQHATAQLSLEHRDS
The procedure, abridged: (§1)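 A tag-only sample was pooled with DNA-barcoded human transcription factors that had been expressed in yeast as GST fusions and captured on glutathione beads. The pools were incubated for 30 min at room temperature with 200 nmole of a random double-stranded 16-mer DNA library in Tris/NaCl/DTT/glycerol buffer, then washed, crosslinked with 0.1% formaldehyde, proximity-ligated (BsaI/T4 ligase, 1 h, 37 °C), PCR-amplified and sequenced on an Illumina NextSeq500. Binding signal is each hexamer's read frequency for a factor divided by its frequency for the tag-only sample.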

In the next test the target is T2, ETV3L (Homo sapiens, UniProt Q6ZN32 1-361).
T2 sequence: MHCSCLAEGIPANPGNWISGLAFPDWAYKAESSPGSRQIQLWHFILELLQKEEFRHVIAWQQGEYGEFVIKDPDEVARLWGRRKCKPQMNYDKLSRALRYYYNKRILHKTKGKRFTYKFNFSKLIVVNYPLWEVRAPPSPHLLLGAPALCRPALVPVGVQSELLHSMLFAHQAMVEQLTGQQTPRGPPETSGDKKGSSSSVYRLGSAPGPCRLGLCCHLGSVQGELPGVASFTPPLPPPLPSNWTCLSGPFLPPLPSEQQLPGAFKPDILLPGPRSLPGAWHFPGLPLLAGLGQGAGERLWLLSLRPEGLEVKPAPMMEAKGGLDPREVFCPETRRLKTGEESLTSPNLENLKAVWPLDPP
The procedure, abridged: as §1

Another test addresses T3, ETS2 (Homo sapiens, UniProt P15036 1-469).
T3 sequence: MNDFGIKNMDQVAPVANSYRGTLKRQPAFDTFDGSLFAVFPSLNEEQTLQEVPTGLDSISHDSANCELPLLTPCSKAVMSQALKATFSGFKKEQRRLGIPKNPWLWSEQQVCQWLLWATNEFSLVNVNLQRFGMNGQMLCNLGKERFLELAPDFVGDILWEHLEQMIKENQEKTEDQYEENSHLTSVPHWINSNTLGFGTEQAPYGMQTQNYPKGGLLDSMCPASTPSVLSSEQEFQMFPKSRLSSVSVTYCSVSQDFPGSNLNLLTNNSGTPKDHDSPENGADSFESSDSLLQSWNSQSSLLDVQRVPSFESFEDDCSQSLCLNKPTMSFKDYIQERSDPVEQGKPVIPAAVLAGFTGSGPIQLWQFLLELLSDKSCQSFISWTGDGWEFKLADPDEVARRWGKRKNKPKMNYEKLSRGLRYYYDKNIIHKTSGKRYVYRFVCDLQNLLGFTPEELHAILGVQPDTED
A digest of the protocol: as §1

Another test has as its target T4, ETV7 (Homo sapiens, UniProt Q9Y603 1-341).
T4 sequence: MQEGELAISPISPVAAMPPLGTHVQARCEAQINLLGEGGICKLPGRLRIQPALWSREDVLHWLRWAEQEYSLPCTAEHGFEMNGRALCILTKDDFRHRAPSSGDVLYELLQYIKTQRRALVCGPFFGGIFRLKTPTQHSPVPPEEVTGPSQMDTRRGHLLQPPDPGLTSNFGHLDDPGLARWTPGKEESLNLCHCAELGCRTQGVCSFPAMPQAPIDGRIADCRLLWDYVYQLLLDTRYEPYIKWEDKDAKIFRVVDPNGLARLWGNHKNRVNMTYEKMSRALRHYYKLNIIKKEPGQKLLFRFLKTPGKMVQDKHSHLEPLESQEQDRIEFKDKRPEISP
The procedure, abridged: as §1

The target in the next test is T5, ELF5 (Homo sapiens, UniProt Q9UKW6-2 1-255).
T5 sequence: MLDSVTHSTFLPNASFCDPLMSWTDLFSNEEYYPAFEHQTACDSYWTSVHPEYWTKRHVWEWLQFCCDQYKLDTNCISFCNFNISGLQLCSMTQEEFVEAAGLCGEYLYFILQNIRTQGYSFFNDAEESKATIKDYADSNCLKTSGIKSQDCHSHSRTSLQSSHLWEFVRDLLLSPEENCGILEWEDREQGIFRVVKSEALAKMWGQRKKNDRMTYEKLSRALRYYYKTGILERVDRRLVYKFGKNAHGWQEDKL
The procedure, abridged: as §1

A further test deals with T6, ETV3 (Homo sapiens, UniProt P41162-2 1-143).
T6 sequence: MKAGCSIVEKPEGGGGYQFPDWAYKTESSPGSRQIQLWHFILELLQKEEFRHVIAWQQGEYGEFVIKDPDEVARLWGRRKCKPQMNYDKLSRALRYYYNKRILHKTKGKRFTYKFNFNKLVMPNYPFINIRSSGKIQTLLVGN
The procedure, abridged: as §1

The next test has as its target ETV6 (Homo sapiens, UniProt P41212 1-452). A digest of the protocol:
as §1

Another test has as its target T7, SPDEF (Homo sapiens, UniProt O95238 1-335).
T7 sequence: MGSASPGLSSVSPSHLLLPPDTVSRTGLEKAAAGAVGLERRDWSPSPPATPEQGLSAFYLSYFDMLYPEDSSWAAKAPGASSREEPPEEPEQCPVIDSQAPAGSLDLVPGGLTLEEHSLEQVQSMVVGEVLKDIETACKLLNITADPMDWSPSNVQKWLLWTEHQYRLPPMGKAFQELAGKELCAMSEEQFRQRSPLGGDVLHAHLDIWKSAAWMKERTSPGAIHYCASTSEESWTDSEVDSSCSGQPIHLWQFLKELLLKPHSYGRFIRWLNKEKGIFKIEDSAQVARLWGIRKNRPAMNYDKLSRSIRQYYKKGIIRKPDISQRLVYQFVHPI
A digest of the protocol:
as §1

Chain of ETV6 (P41212 whole entry): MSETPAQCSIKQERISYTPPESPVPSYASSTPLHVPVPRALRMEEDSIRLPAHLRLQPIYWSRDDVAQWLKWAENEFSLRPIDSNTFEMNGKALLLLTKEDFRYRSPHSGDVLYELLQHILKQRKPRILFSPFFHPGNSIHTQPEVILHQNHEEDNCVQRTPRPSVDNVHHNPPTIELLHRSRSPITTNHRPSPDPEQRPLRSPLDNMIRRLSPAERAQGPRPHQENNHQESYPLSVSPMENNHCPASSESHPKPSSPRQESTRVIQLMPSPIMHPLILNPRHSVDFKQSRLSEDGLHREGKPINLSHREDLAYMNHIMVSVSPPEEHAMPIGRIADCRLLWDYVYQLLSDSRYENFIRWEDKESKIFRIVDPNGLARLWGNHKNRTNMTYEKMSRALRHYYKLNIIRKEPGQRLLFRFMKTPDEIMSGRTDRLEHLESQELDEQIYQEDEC

GCGTTT: the binding signal with ERF is 1.1 fold enrichment (6-mer frequency, TF over GST control); with ETV3L it was 1.11 fold enrichment (6-mer frequency, TF over GST control); in the test with ETS2, 1.09 fold enrichment (6-mer frequency, TF over GST control); with ETV7, 1.12 fold enrichment (6-mer frequency, TF over GST control); with ELF5 it was 1.12 fold enrichment (6-mer frequency, TF over GST control); with ETV3, 1.19 fold enrichment (6-mer frequency, TF over GST control). Also, the binding signal with ETV6 is 1.04 fold enrichment (6-mer frequency, TF over GST control).

With ATCGTT, the binding signal in the test with ERF was 1.01 fold enrichment (6-mer frequency, TF over GST control); with ETV3L, 1.11 fold enrichment (6-mer frequency, TF over GST control); with ETS2, 1.06 fold enrichment (6-mer frequency, TF over GST control); in the test with ETV3 it was 1 fold enrichment (6-mer frequency, TF over GST control); with ETV6, 1.06 fold enrichment (6-mer frequency, TF over GST control).

On to TAGTAA, for which the binding signal with ERF was 1.09 fold enrichment (6-mer frequency, TF over GST control); in the test with ETV3L, 1.04 fold enrichment (6-mer frequency, TF over GST control); with SPDEF, 1.02 fold enrichment (6-mer frequency, TF over GST control); with ETV7, 1.16 fold enrichment (6-mer frequency, TF over GST control); with ELF5, 1.04 fold enrichment (6-mer frequency, TF over GST control); with ETV3 it was 1.06 fold enrichment (6-mer frequency, TF over GST control). Further, the binding signal in the test with ETV6 is 1.07 fold enrichment (6-mer frequency, TF over GST control).

For GCCCCC, the binding signal with ERF is 1.24 fold enrichment (6-mer frequency, TF over GST control); with ETV3L, 1.16 fold enrichment (6-mer frequency, TF over GST control); with ETS2, 1.03 fold enrichment (6-mer frequency, TF over GST control); with ELF5 it was 1.04 fold enrichment (6-mer frequency, TF over GST control); with ETV3 it was 1.21 fold enrichment (6-mer frequency, TF over GST control); with ETV6 it was 1.05 fold enrichment (6-mer frequency, TF over GST control).

Regarding GTATGG, the binding signal is 1.25 fold enrichment (6-mer frequency, TF over GST control) with ERF; 1.03 fold enrichment (6-mer frequency, TF over GST control) with ETV3L; 1.01 fold enrichment (6-mer frequency, TF over GST control) with ETS2; 1.02 fold enrichment (6-mer frequency, TF over GST control) with ETV7; 1.03 fold enrichment (6-mer frequency, TF over GST control) with ELF5; 1.01 fold enrichment (6-mer frequency, TF over GST control) in the test with ETV6.

For AAGCGA, the binding signal with ERF is 1.02 fold enrichment (6-mer frequency, TF over GST control); in the test with ETV3L it was 1.02 fold enrichment (6-mer frequency, TF over GST control); in the test with ETS2, 1.05 fold enrichment (6-mer frequency, TF over GST control); with ETV7, 1.09 fold enrichment (6-mer frequency, TF over GST control); with ELF5, 1.07 fold enrichment (6-mer frequency, TF over GST control); with ETV3, 1.12 fold enrichment (6-mer frequency, TF over GST control). Moreover, the binding signal in the test with ETV6 was 1.05 fold enrichment (6-mer frequency, TF over GST control).

In the case of ACCGAA, the binding signal with ERF is 1.09 fold enrichment (6-mer frequency, TF over GST control); with ETV3L, 1.04 fold enrichment (6-mer frequency, TF over GST control); with ETS2 it was 1.07 fold enrichment (6-mer frequency, TF over GST control); with ETV3, 1.02 fold enrichment (6-mer frequency, TF over GST control); with ETV6, 1 fold enrichment (6-mer frequency, TF over GST control).

Take TTCGGC: the binding signal in the test with ERF is 1.13 fold enrichment (6-mer frequency, TF over GST control); in the test with ETV3L, 1.05 fold enrichment (6-mer frequency, TF over GST control); in the test with ETV7, 1.19 fold enrichment (6-mer frequency, TF over GST control); with ELF5, 1.01 fold enrichment (6-mer frequency, TF over GST control); with ETV3 it was 1.13 fold enrichment (6-mer frequency, TF over GST control).
